Measured values published in PubChem BioAssay AID1159580 (chemical genetic matrix, 2015).
Among all 5,500 compounds or so, about 2,000 (36%) were called active. About 18% were inconclusive and are not listed. No stated cut-off is given here; in the data, active means normalized growth mostly below about 0.91 (no sharp cut-off); inconclusive means no clear call, values can overlap the other calls; inactive means mostly above about 0.92. The list shows a part of the results.

Assay: chemical genetic growth profiling, strain panel (AID 1159580);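 further: tested at 20 µM; growth read once vehicle control cultures reached saturation at 30 °C; 1 = growth at the plate median or of vehicle wells; lower values mean less growth of the strain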
Settings: growth OD

Measured: normalized growth

Cc1c(Cl)cccc1SCC(=O)O
inactive: S. cerevisiae deletion strains, locus YAL013W, strain DEP1, active compounds read low 0.944 | S. cerevisiae deletion strains, locus YBR229C, strain ROT2, active compounds read low 0.958 | S. cerevisiae deletion strains, locus YCL061C, strain MRC1, active compounds read low 0.989 | S. cerevisiae deletion strains, locus YDL101C, strain DUN1, active compounds read low 0.973 | S. cerevisiae deletion strains, locus YDL134C, strain PPH21, active compounds read low 1.01 | S. cerevisiae deletion strains, locus YDR150W, strain NUM1, active compounds read low 0.926 | S. cerevisiae deletion strains, locus YEL061C, strain CIN8, active compounds read low 0.977 | S. cerevisiae deletion strains, locus YGR078C, strain PAC10, active compounds read low 0.964 | S. cerevisiae deletion strains, locus YHR030C, strain SLT2, active compounds read low 1.06 | S. cerevisiae deletion strains, locus YHR087W, strain rtc3, active compounds read low 0.984 | S. cerevisiae deletion strains, locus YJR043C, strain POL32, active compounds read low 0.973 | S. cerevisiae deletion strains, locus YJR075W, strain HOC1, active compounds read low 0.937 | S. cerevisiae deletion strains, locus YKL190W, strain CNB1, active compounds read low 1.01 | S. cerevisiae deletion strains, locus YLR039C, strain RIC1, active compounds read low 1 | S. cerevisiae deletion strains, locus YLR058C, strain SHM2 (second series), active compounds read low 0.967 | S. cerevisiae deletion strains, locus YLR085C, strain ARP6, active compounds read low 1.03 | S. cerevisiae deletion strains, locus YLR262C, strain YPT6, active compounds read low 0.995 | S. cerevisiae deletion strains, locus YML094W, strain GIM5, active compounds read low 0.997 | S. cerevisiae deletion strains, locus YMR263W, strain SAP30, active compounds read low 0.941 | S. cerevisiae deletion strains, locus YNL153C, strain GIM3, active compounds read low 0.942 | S. cerevisiae deletion strains, locus YNL298W, strain CLA4 (second series), active compounds read low 1.02 | S. cerevisiae deletion strains, locus YNL322C, strain KRE1, active compounds read low 0.944 | S. cerevisiae deletion strains, locus YNR030W, strain Alg12, active compounds read low 1 | S. cerevisiae deletion strains, locus YPL055C, strain LGE1, active compounds read low 0.837 | S. cerevisiae deletion strains, locus YPL241C, strain CIN2, active compounds read low 1 | S. cerevisiae deletion strains, locus YPR135W, strain CTF4, active compounds read low 1.06 | S. cerevisiae strains, strain wild type, active compounds read low 1.01
active: S. cerevisiae deletion strains, locus YMR219W, strain ESC1, active compounds read low 0.945
